Screening results as filed in PubChem.
PERK inh = human PERK inhibition, primary cell-based screen; Q9NZJ5; CHO PERK-DD fusion, SEAP luminescence translation reporter; inhibition, % at 5.6 µM; hit rate 0.17% among 220,000; AID 1416;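 active = inhibition above the mean inhibition of all tested compounds plus 3 SD, set separately per screening campaign, cut at about 2.9% in these data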;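 note: PERK kinase domain activated by AP20187 dimerizer at 100 nM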
eIF4H inh = inhibitors of RNA binding by human eIF4H | hit rate 0.94% among 290,000 | eIF4H fluorescence polarization binding assay | inhibition, % at 35 µM | AID 2012 | Q15056;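 note: calls also rest on retests at 20 µM and on dose response follow-up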
GRK2 inh = blocks RNA aptamer binding to human GRK2; P25098; bead flow cytometry, FAM-aptamer displacement from GRK2; inhibition of aptamer binding, % at 10 µM; hit rate 0.59% among 330,000; AID 488847;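 active = inhibition of aptamer binding above 40%, roughly 3 SD of noise, on plates passing a quality check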;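 note: median bead fluorescence of bound FAM aptamer so fluorescent compounds give negative values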
Target sequence (P25098 whole entry, looked up): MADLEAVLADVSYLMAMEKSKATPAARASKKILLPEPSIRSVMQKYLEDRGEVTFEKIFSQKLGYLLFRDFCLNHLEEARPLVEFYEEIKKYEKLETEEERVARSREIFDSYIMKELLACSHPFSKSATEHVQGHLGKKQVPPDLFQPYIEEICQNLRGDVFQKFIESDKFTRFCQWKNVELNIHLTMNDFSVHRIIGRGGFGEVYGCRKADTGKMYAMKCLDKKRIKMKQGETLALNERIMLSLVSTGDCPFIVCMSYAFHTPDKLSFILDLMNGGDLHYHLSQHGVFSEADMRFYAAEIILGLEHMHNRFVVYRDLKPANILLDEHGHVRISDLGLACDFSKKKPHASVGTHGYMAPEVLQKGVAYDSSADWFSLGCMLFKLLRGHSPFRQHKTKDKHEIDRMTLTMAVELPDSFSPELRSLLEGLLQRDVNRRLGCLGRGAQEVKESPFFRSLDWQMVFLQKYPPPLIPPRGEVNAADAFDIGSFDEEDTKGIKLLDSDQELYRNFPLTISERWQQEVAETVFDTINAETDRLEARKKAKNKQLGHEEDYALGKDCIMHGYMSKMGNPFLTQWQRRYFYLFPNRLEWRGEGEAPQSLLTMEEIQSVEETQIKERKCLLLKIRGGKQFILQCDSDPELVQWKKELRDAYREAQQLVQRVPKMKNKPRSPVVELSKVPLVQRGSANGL
PABP FP inh = blocks human PABP binding to poly(A) RNA; P11940; fluorescence polarization; inhibition, % at 35 µM; hit rate 1% among 290,000; AID 2014;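 note: calls also rest on retests at 20 µM and on dose response follow-up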
PABP1 MLLE inh = blocks PAM2 peptide binding to the PABP1 MLLE domain. GST-MLLE / FITC-PAM2 fluorescence polarization. inhibition, % at 20 µM. hit rate 0.36% among 360,000; in the data active = inhibition above about 35%, passing the limit was not always enough
Of the large screens only hits and unclear results are named; the others gave an inactive call. Rows were chosen to be rich in hits. Some 1.9% of all compounds tested hit in one or more screens of this group. Unless noted, the rule behind the calls is not given here.

O=C(NCCS(=O)(=O)N1CCCCC1)c1ccc2c(c1)OCO2	none (no result: PERK inh, eIF4H inh, PABP FP inh)
C=CCNc1nc(S(=O)Cc2ccc(C)cc2)nc2c1CCCC2 (stereo not given)	none
CCCCCC(=O)Nc1ccccc1N1CCOCC1	none
O=C(NNS(=O)(=O)c1ccccc1)c1cc2cc3ccccc3nc2s1	none
O=C1CC(c2ccco2)CC(O)=C1C=NCC1CCNCC1 (stereo not given)	eIF4H inh 94.1, PABP FP inh 51.8
O=S(=O)(c1ccc(Cl)cc1)N1CCN(C(=S)NCC2CCCO2)CC1 (stereo not given)	none (no result: PERK inh)
COc1ccc(OCC(=O)NC(=S)Nc2ccc(S(=O)(=O)Nc3cc(OC)nc(OC)n3)cc2)cc1	PABP1 MLLE inh 49
O=C(CSC1=NC2(CCCCC2)N=C1c1ccccc1)Nc1ccc2c(c1)OCCO2	eIF4H inh inconclusive, PABP FP inh inconclusive, PABP1 MLLE inh 46
Oc1c(Br)cc(/C=N/n2c(-c3ccccc3)n[nH]c2=S)c(O)c1Br	none (no result: PERK inh)
COc1cccc(/C=C2\C(=O)C(=O)c3ccccc32)c1	PABP1 MLLE inh 37.8
COc1cc(C(CCN2CCCC2)c2c(OC)cc(OC)c3ccc(=O)oc23)cc(OC)c1OC (stereo not given)	none (no result: PERK inh)
CC1CN(C2=Nc3cccc4cccc2c34)CC(C)O1 (stereo not given)	PABP FP inh active
COc1ccc(N2CS(=O)CC2=O)cc1 (stereo not given)	none
COCCNC(=O)C1CCCN(C(=O)c2cc(-c3ccccc3)cs2)CC1 (stereo not given)	none (no result: PERK inh, eIF4H inh, GRK2 inh, PABP FP inh)
COc1ccc(C(=S)N2CCC(C(N)=O)CC2)cc1Br	PABP1 MLLE inh 42
CCOC(=O)C(CC)Sc1nc2c(c(=O)[nH]c(=O)n2C)n1CCc1ccccc1 (stereo not given)	PABP1 MLLE inh 39.9
O=C(NC(=S)NNS(=O)(=O)c1ccccc1)c1cccnc1	PABP1 MLLE inh 48
CCN1C(=NCCc2cccs2)N[C@@H](c2cccs2)C(C(=O)OC)=C1C	PABP FP inh 56 (no result: PERK inh)
CCOCCCNC(=O)C(NC(=O)c1ccccc1O)c1ccc(C)cc1 (stereo not given)	PABP FP inh inconclusive
COc1cc(C=C(c2nc3ccccc3s2)c2nc3ccccc3s2)cc(OC)c1O	eIF4H inh 52, PABP FP inh active
O=[N+]([O-])c1ccc(/C=C/C2=NN(c3ccccc3)C(c3ccco3)C2)cc1 (stereo not given)	none
Cc1cccc(C)c1C(O)c1ncc(-c2ccccc2Cl)[nH]1 (stereo not given)	none (no result: PERK inh, eIF4H inh, GRK2 inh, PABP FP inh)
Cc1ccc(NC(=O)COC(=O)c2c(-c3ccccc3)noc2C)c(C)c1	none (no result: PERK inh, eIF4H inh, PABP FP inh)
COCCn1c(SCC(=O)NCC2CCCO2)nc2c(c1=O)SCC2 (stereo not given)	PABP1 MLLE inh 126 (no result: PERK inh)
CCOC(=O)c1ccccc1NC(=O)c1ccc2nccnc2c1	eIF4H inh 68
CCO[C@@H]1OC(C(=O)NC2CC2)=C[C@H](c2coc3ccccc3c2=O)[C@H]1CCCO	none (no result: PERK inh, eIF4H inh, PABP FP inh)
CCC(=O)OC1(C)C(=O)C=C2C=C(c3ccsc3)OC=C2C1=O (stereo not given)	eIF4H inh 92.6, PABP FP inh 50.6 (no result: PERK inh)
C/C(=N\NC(=O)c1cc(-c2ccco2)nc2ccccc12)c1cccnc1	eIF4H inh 82, PABP FP inh active
CC(C)N1CC2=C(OC(N)=C(C#N)C2c2cccnc2)/C(=C/c2cccnc2)C1 (stereo not given)	eIF4H inh 88, PABP FP inh 92
Cc1ccc(Cl)cc1NC(=S)Nn1cnnc1	none (no result: PERK inh)
Cc1ccc(C)c(NC(=O)COC(=O)c2ccc3c(c2)OCO3)c1	eIF4H inh 14, PABP FP inh 71
CC(Sc1ccc2c(c1)OCCO2)C(=O)Nc1ccc2c(c1)OCO2 (stereo not given)	none
COc1ccc(NS(=O)(=O)c2ccc(NC(=S)NC(=O)c3cccc(F)c3)cc2)nn1	PABP1 MLLE inh 38
N[C@@H](Cc1cc(I)c(Oc2ccc(O)c(I)c2)c(I)c1)C(=O)O	none
O=C(NNC(=S)Nc1ccccc1)NNC(=S)Nc1ccccc1	none
COc1ccccc1-c1nc2s/c(=C\c3cccs3)c(=O)n2n1	none
OCCN1CCN(c2ncnc3c2ncn3[C@H]2CN(Cc3cccc(C(F)(F)F)c3)C[C@@H](CO)O2)CC1	none (no result: PERK inh, eIF4H inh, GRK2 inh, PABP FP inh)
O=C(CCN1CCN(c2ccccc2)CC1)N/N=C/c1ccc(O)c(O)c1O	PABP FP inh 81 (no result: GRK2 inh)
CCCCn1c(SCC(=O)NCc2ccc3c(c2)OCO3)nnc1C(CC)N(C)C (stereo not given)	none (no result: PERK inh, eIF4H inh, GRK2 inh, PABP FP inh)
O=C1CC(c2ccccc2)CC(=O)C1Sc1ccc(Cl)cc1 (stereo not given)	PABP1 MLLE inh 42
CC(NC(=O)/C(C#N)=C/c1ccc(OCC(=O)O)cc1)c1ccccc1 (stereo not given)	PABP FP inh 64.4 (no result: PERK inh)
O=C(/C=C/[C@H]1O[C@@H](n2cnc3c(NC(=O)c4ccccc4)ncnc32)[C@H](O)[C@@H]1O)NCc1cccs1	none (no result: PERK inh, eIF4H inh, GRK2 inh, PABP FP inh)
Cc1coc2c1C(=O)C(=O)c1c-2ccc2c(C)cccc12	eIF4H inh 78, PABP FP inh 79 (no result: PERK inh)
O=C(c1oc2ccccc2c1CSCc1ccccc1)N1CCN(c2ncccn2)CC1	PABP1 MLLE inh 69
O=c1[nH]c2cc3c(cc2cc1CN(Cc1cccs1)Cc1nnnn1Cc1ccco1)OCCO3	eIF4H inh 38, PABP FP inh 52
CCN(CC)S(=O)(=O)c1ccc(OC)c(NC(=O)COc2ccc3c(C)cc(=O)oc3c2)c1	none
COc1ccc(C(=O)NCCNc2nc3ccc(C)cc3cc2C#N)cc1OC	none (no result: PERK inh)
O=C(O)CCc1cc(I)c(Oc2ccc(O)c(I)c2)c(I)c1	eIF4H inh 65, PABP FP inh 50 (no result: PERK inh, GRK2 inh, PABP1 MLLE inh)
CCOC(=O)CSc1nc2c(c(=O)[nH]c(=O)n2C)n1CCc1ccccc1	none
COc1ccc(Nc2nc3[nH]c(=O)cc(O)c3s2)cc1	eIF4H inh 56.3
CC(Sc1ccc2c(c1)OCCO2)C(=O)Nc1ncc(Cl)cc1Cl (stereo not given)	PABP1 MLLE inh 43.2
CCOC(=O)c1c(/N=C/c2cccc([N+](=O)[O-])c2O)sc(C)c1C	PABP1 MLLE inh 51
CC(C)(CCC(=S)N1CCOCC1)C1CCCCC1	PABP1 MLLE inh 42 (no result: PERK inh)
Cc1ccc(OCC(=O)Nc2ccc([N+](=O)[O-])cc2)cc1	none
CC1(Cc2ccc(F)c(Cl)c2)C(=O)Nc2c(Cl)cccc21 (stereo not given)	none (no result: PERK inh, eIF4H inh, GRK2 inh, PABP FP inh)
O=[N+]([O-])c1ccc(C2=NN(c3ccccc3)C(c3ccco3)C2)cc1 (stereo not given)	eIF4H inh 104, PABP FP inh 54 (no result: GRK2 inh)
O=C(NCc1ccco1)C1(S(=O)(=O)c2ccccc2)CC=CC1	none (no result: PERK inh)
CC1=C(C(=O)N2CCOCC2)CC(CC(=O)NC2CC2)C(=O)N1Cc1ccccc1 (stereo not given)	none (no result: PERK inh, eIF4H inh, GRK2 inh, PABP FP inh)
COCCNc1c2c(nc3ccccc13)CCC2	none (no result: PERK inh)
Cc1cccc2c1N(C(=O)c1ccco1)C(C)(C)c1ssc(=S)c1-2	none
CCN(C(=O)Cn1ccc(C(F)(F)F)n1)c1c(N)n(Cc2ccccc2)c(=O)[nH]c1=O	none (no result: PERK inh, eIF4H inh, PABP FP inh)
COc1ccc(/C=C/C(=O)c2c(O)cc(C)oc2=O)c(OC)c1	eIF4H inh inconclusive, PABP FP inh 58
CCC(=O)Oc1ccc(NC(=O)c2ccc(S(=O)(=O)N3CCCC3)cc2)cc1	none (no result: PERK inh, eIF4H inh, GRK2 inh, PABP FP inh)
CCOc1ccc2nc(SCC(=O)N(CCOC)c3c(N)n(Cc4ccccc4)c(=O)[nH]c3=O)[nH]c2c1	none (no result: PERK inh, eIF4H inh, PABP FP inh)
O=C1NC(=S)SC1=Cc1ccc2c(c1)OCO2	none (no result: PERK inh, eIF4H inh, GRK2 inh, PABP FP inh)
Cc1ccc([N+](=O)[O-])cc1N=C(c1cccc([N+](=O)[O-])c1)N1CCOCC1	PERK inh 9.5
CCCOc1ccc(-c2c(C(=O)N/N=C(\C)c3cccs3)nnn2-c2nonc2N)cc1	none (no result: PERK inh)
C=CCSc1nc2c(c(=O)[nH]c(=O)n2C)n1C(C)C	PABP1 MLLE inh 41
CC(=O)OCCCCCCCCCCC[N+]1(C)CCCCC1	PABP FP inh 63.7
Nn1c(SCC(=O)NCCC2=CCCCC2)nnc1-c1cccnc1	none (no result: PERK inh, eIF4H inh, GRK2 inh, PABP FP inh)
O=S(=O)(c1ccc(Br)cc1Cl)N1CCN(CCO)CC1	none
